PNC assembly inh – perinucleolar compartment assembly inhibition; PC3M PTB-GFP, PNC prevalence imaging, 16 h; active compounds read low; activity change (PNC), negative = inhibition, % at 10 µM; 140,000 tested, 3.1% active;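 active means readout at or below -70, meaning at least 70% loss of cells showing the perinucleolar compartment, a nuclear body marking cancer cells; inconclusive means readout between -30 and a set limit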;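 further: plate controls were DMSO wells for no effect and camptothecin positive control wells for full effect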
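Read-out is percentage of cells bearing a perinucleolar compartment, from automated 20x imaging of fixed, Hoechst-stained PC3M PTB-GFP cells. Cells were seeded 4 h, then exposed 16 h to compound (23 nl of library stock) in duplicate plates.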
ALOX12 inhib – 12-hLO (ALOX12) enzyme inhibition | P18054 | AID 1452 | purified 12-hLO, xylenol orange hydroperoxide absorbance | Potency, µM (titrated, usually from 57.1 µM), inactives show top-dose activity change, negative = inhibition, usual class: inhibitors | 150,000 tested, 0.12% active; further: potency means the concentration at half of the fitted maximal effect; nearly all actives have a fitted effect of over 55% in size
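Purified human 12hLO (150 nM final) was preincubated with compounds for 15 min at room temperature in 25 mM Hepes pH 7.0, 0.01% Triton X-100, then reacted with 40 uM arachidonic acid for 30 min. Hydroperoxide was detected with ferrous iron/xylenol orange.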
ALOX15B inhib – inhibitors of human 15-lipoxygenase 2 (ALOX15B); O15296; purified 15hLO-2, xylenol orange hydroperoxide absorbance; Potency, µM (titrated, usually from 57.1 µM), inactives show at the top dose activity change, negative = inhibition, hits mostly inhibitors; 110,000 tested, 0.56% active; AID 881; further: potency means the concentration at half of the fitted maximal effect; nearly all actives have a fitted effect of over 60% in size
Target sequence (O15296 whole entry, looked up): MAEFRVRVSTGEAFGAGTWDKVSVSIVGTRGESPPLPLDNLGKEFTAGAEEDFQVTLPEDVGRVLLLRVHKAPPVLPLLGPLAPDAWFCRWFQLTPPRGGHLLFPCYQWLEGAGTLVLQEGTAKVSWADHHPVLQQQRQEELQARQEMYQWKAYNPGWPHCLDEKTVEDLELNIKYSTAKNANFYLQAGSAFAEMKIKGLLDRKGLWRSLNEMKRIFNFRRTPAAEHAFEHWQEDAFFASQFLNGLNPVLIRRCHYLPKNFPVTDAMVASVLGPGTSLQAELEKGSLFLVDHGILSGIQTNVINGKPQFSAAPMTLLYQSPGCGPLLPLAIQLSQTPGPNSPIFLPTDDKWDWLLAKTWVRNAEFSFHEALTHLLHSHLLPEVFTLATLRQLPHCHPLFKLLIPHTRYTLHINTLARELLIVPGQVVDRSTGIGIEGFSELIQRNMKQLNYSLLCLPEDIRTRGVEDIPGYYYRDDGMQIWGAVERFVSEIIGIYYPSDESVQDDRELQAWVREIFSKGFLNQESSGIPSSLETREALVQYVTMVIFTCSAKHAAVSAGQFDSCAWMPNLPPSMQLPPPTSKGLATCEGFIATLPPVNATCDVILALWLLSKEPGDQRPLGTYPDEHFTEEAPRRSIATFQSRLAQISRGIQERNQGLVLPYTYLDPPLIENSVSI
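Read-out: hydroperoxide product oxidises ferrous iron, measured as xylenol orange complex via the 573-to-405 nm absorbance ratio after 30 min. Reaction: 50 nM enzyme, 15 min compound preincubation, 45 uM arachidonic acid, 90 min RT, Hepes pH 7.5 with Triton X-100.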
* marks the source's active call; other numbers are inactive results; [ ] = remark or other dose. Most compounds without a hit are left out; they make up all but 3.1% or so of the library. Unless noted, the call rests on the fitted dose curve; in most records, active means well fitted curve in the direction sought with a large enough effect; inconclusive means small, poorly fitted or top-dose-only effect, or another doubt; inactive means no such curve, though single readings can be large; an effect the other way counts as inactive or inconclusive. Unless noted, on the % scale 0 is the no-effect control and ±100 the full control effect.

For CC1(C)CC(CC(=O)Nc2ccccn2)C(=O)O1 (centres undefined) the results were PNC assembly inh -9, ALOX12 inhib 6% and ALOX15B inhib 1%.
CC(=O)N1CCCc2cc(S(=O)(=O)NCc3ccc(C)cc3)ccc21 was read as PNC assembly inh 40, ALOX12 inhib -1% and ALOX15B inhib -3%.
Cc1c(C(=O)Nc2ccccc2N2CCOCC2)sc2nc3n(c(=O)c12)CCC3 was read as PNC assembly inh -127*, ALOX12 inhib -2% and ALOX15B inhib -6%.
`COC(=O)c1ccc(C(NC(=O)OCc2ccccc2)/C(I)=C/[C@@H](C)C(=O)Nc2ccccc2)cc1` (some centres undefined) gave ALOX12 inhib -5% and ALOX15B inhib -3%.
Screening Cn1c(Cc2cccs2)nnc1SCc1nc2ccccc2[nH]1 returned PNC assembly inh 8, ALOX12 inhib 2% and ALOX15B inhib 8%.
`CC(C)C(NC(=O)C(Cc1ccc(O)cc1)NC(=O)C(NC(=O)C(F)(F)F)C(C)C)C(=O)O` (centres undefined) gave ALOX12 inhib 2% and ALOX15B inhib -2%.
`CC(C)C(c1nnnn1Cc1ccc2c(c1)OCO2)N1CCN(C)CC1` (centres undefined) gave PNC assembly inh -100* and ALOX12 inhib -1%.
Screening CCn1c2ccccc2c2cc(NC(=O)COc3ccccc3)ccc21 returned PNC assembly inh -5 and ALOX12 inhib -5%.
Screening Cc1cc(C(=O)Cn2nnc3ccccc3c2=O)c(C)n1-c1ccccc1F returned PNC assembly inh -87*, ALOX12 inhib -1% and ALOX15B inhib 2%.
For CC(=O)O[C@H]1C[C@H]2CC[C@@H]3[C@@H](CC[C@]4(C)[C@H](OC(C)=O)[C@H]([N+]5(C)CCCCC5)C[C@@H]34)[C@]2(C)C[C@H]1[N+]1(C)CCCCC1 the results were ALOX12 inhib 1%[25.6 µM] and ALOX15B inhib -1%[25.6 µM].
Screening COc1cc(/C=C(\NC(=O)c2ccccc2)C(=O)NCCO)c([N+](=O)[O-])cc1OC returned PNC assembly inh -93* and ALOX12 inhib -7%.
`Cc1cccc(S(=O)(=O)c2c(N)n(/N=C/c3ccco3)c3nc4ccccc4nc23)c1` gave PNC assembly inh 0, ALOX12 inhib inconclusive and ALOX15B inhib inconclusive.
CC(=C(CCOP(=O)(O)O)SC(=O)c1ccccc1)N(C=O)Cc1cnc(C)nc1N was read as ALOX12 inhib -9% and ALOX15B inhib -11%.
For Cc1ccccc1-n1c(-c2ccco2)n[nH]c1=S the results were PNC assembly inh -114* and ALOX12 inhib 0%.
`Cc1ccc2nc(SCC(=O)NCc3ccco3)c(C#N)cc2c1` gave PNC assembly inh -18, ALOX12 inhib -4% and ALOX15B inhib 9%[2.29 µM].
`Cc1ccc(/C=N/n2c(=O)c(C(C)(C)C)nn3cnnc23)cc1` gave PNC assembly inh -94* and ALOX12 inhib 5%.
Screening Cc1csc(SCc2ccccc2C(=O)O)n1 returned PNC assembly inh -17, ALOX12 inhib -3% and ALOX15B inhib -10%.
For COC(=O)[C@@]1(Cc2ccc(OC)cc2)[C@H]2c3cc(C(=O)N(C)C)n(Cc4ccsc4Br)c3C[C@H]2CN1C(=O)c1ccccc1 the results were ALOX12 inhib -10% and ALOX15B inhib -3%.
`O=C(Nc1c(-c2ccccc2)nc2ccccn12)c1ccco1` gave PNC assembly inh -82*, ALOX12 inhib 3% and ALOX15B inhib 3%.
Cc1nn(Cc2ccc(C(=O)n3cccn3)o2)c(C)c1Br was read as PNC assembly inh -11 and ALOX12 inhib 5%.
Screening O=C(O)c1n[nH]c2c1CCCCC2 returned PNC assembly inh -89*, ALOX12 inhib -25% and ALOX15B inhib -13%.
Screening NNC(=O)CCSc1ccccc1 returned ALOX12 inhib -5%[11.4 µM] and ALOX15B inhib -1%[11.4 µM].
Screening CCSCCCC(=O)O returned ALOX12 inhib 4%[11.4 µM] and ALOX15B inhib 12%[11.4 µM].
`COc1ccc(C(=O)/C=C/C(=O)N(Cc2ccc(F)cc2)C(C(=O)NC2CCCCC2)c2ccncc2)c(O)c1` (centres undefined) gave PNC assembly inh 17 and ALOX12 inhib -3%.
For Clc1cccc2sc(N3CCCCC3)nc12 the results were PNC assembly inh -82*, ALOX12 inhib -12% and ALOX15B inhib 1%.
Screening O=c1c2ccccc2oc2nc(-c3ccco3)n(-c3ccccc3)c(=O)c12 returned PNC assembly inh 2 and ALOX12 inhib -3%.
For Cc1cccc(-c2nc3ccccc3c(=O)n2NC(=O)/C=C/c2ccc([N+](=O)[O-])cc2)c1 the results were PNC assembly inh -23 and ALOX12 inhib -3%.
For Cc1nn(Cc2ccccc2Cl)c(C)c1C(=O)Nc1nnc(C2CC2)s1 the results were PNC assembly inh -97*, ALOX12 inhib 1% and ALOX15B inhib 14%.
